Data reported in the supplement of paper PMC10681739.

The sequences below were run against T1, ETS1 (UniProt P14921) (assay: ETS1 binding intensity (PBM fluorescence), ETS1 alone (arbitrary fluorescence units); higher = stronger binding). Conditions: ETS1 concentration 1 nM; RUNX1 concentration 0 nM.
T1 sequence: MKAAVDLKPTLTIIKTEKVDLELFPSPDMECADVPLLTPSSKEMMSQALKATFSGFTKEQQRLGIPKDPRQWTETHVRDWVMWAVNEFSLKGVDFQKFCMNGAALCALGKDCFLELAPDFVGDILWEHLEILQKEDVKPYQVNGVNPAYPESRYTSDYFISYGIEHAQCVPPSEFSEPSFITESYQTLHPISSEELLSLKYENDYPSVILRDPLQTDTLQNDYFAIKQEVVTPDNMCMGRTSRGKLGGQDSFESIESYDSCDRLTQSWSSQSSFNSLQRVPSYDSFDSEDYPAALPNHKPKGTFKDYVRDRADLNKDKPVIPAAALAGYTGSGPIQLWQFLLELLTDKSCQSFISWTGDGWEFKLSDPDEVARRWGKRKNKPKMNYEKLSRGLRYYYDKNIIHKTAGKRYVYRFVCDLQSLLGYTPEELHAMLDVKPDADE
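Throughout, for RUNX1 binding intensity (PBM fluorescence), RUNX1 alone: Full-length recombinant human RUNX1 bound to double-stranded 36-bp genomic probes on a high-density microarray, scored as Alexa488 fluorescence per spot via anti-RUNX1 antibody, median of four replicate spots.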

Row | Sequence | ETS1 binding intensity
1 | CCGGGCGCCACTTCCGGTCCCCGTGGTCACGTGACC | 14800
2 | GCTTCTGAGGAAGTGCGTTTTGTGGGTAGGTGGAGT | 706
3 | CCACCGTCCCCGGAAATAACCGCGCCTGCCTCTCAA | 1940
4 | AGGGCATAAACAGGATGTGGTGTTGGATGAAACCTT | 5290
5 | TGAGCACAGTATTTCCTGTGGTTTCTATTGCATTTC | 1010
6 | AGGCTTCCGGCCACGCCCCCTTCCCGCGGTTGCTAG | 704
7 | CCCTTGCCAGAGGAAGCCACTGCCACCGCAGAAGCA | 417
8 | CAGGCTCGCCACAGGGGAAGTGGTTAGGGCGGGTCC | 684
9 | TCCCCTCTCCCCATCCGCCCGAGACCACAGCCACTC | 592
10 | GACTTTTACGGAAATAGCAGTCCAAAACCGCGTCTA | 691
11 | ACCTTGCCTAGAGGAAGTGGTTTTTCGAATCTGAGT | 2070
12 | AGAATCGCATCAGGATGTGGTGAGGGAGCACATTTG | 948
13 | TGGCAGAGCACATCCTGTGCGGTTTTCAGTTTTGCT | 1120
14 | CCTGGTCCGGAAGCGCTGTCCCCGCCTCCCGCATAG | 1950
15 | CCTTGCTACAGGATGTTTTGACCACGAGCCCAGGAG | 1440
16 | GCCAACAGGAAGCTGGAAGCCAACCGCACTGTGTGC | 1190
17 | ATGCCTTCTTCCAGAGGATGTGGTCGCTACTAGTGG | 1320
18 | TCAGGGGTGGGAGGAAGTGGTTAGGATCAGCCTGGG | 1910
19 | AGCTAGGACAGGATGTGAAAACCACACTGACAAAGT | 2620
20 | TCTCCCGGAACTGCTCCTTCACCATGATGACCGCTG | 590

Row | Sequence | ETS1 binding intensity
21 | AACAGACAGGATGTGGCCTCTGCCAAAACCACCATC | 3250
22 | GCCGGCGGCCGGAAGTCTATCCCGCAGAAGCGCAGC | 9360
23 | CAGCTGACAGGAAGGAGAGAACCACAGACAGTGCGA | 782
24 | TGCAGTCGTGAAAAAGGAAGTGGTTAAAGTGGCTAC | 3680
25 | ACTCCAGAGGAAGTGGCAAGACGAGCGCGGTAACGG | 1080
26 | AAGTTGATTTCCGGGTAGTCTGTGGTTTCCTAATCA | 1040
27 | TCTCTATGGTTTCCGTTGGGTGTGTGGTTTTTTTGT | 579
28 | TTGCCATTCCAGGAAATGAGCTTACCACATTGACTG | 1980
29 | GAATGGCGGATGTGGCTGGGGAGAGAAAGCCGCAGA | 914
30 | TGCAAAAAAACAGGAAACACCCAGCCGCAAATTATA | 1740
31 | AGCAGGAAGTATGTTGAAAGTCATAACCACAGCAAA | 908
32 | ATAGTCTCTTCCTGTGTTGCAAACCACAGGTCCACC | 743
33 | CGCCGAACTTCCGGCAGTAAATTCCGTGGTTTCCCT | 2800
34 | GGTGTGTTCTGGGGAGGAAGTGGGTTTTCAGGTTGT | 3820
35 | CATTCAGTAAAAGGATGTGGTTTAGAACAGATGAAA | 1230
36 | AGAGACAGCGGGCGGAAACCGCAGAAAAAGTTGAAA | 1640
37 | ACAATAACAGGAAGTGGTGGGGACTGCGGTGACCTG | 4750
38 | GCCACACTTCCGGCGGGGCTGCGACCGCAGAGGGGC | 1170
39 | TCCGGAAGTGGCACTGATGGGCGCCTGCGGCGGGGG | 2720
40 | GTTCCTTTGAAAGCAGGATGTGGTTTGCCCCAGCTT | 5390

The sequences below were run against RUNX1 (UniProt Q01196) (assay: RUNX1 binding intensity (PBM fluorescence), RUNX1 alone (arbitrary fluorescence units); higher = stronger binding). Conditions: RUNX1 concentration 2 nM; ETS1 concentration 0 nM.
Experimental: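 Cooperative gcPBM on 36-bp genomic probes with neighbouring ETS1 and RUNX1 sites. Recombinant human RUNX1 (2 nM) was incubated alone or with ETS1 (25 nM) and detected with anti-RUNX1 antibody plus Alexa488 secondary. Values are medians over 4 replicate spots; the RUNX1+ETS1 data were normalised to the RUNX1-only data. The probes sit in constant array flanks that are not printed.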

Chain of RUNX1 (Q01196 whole entry): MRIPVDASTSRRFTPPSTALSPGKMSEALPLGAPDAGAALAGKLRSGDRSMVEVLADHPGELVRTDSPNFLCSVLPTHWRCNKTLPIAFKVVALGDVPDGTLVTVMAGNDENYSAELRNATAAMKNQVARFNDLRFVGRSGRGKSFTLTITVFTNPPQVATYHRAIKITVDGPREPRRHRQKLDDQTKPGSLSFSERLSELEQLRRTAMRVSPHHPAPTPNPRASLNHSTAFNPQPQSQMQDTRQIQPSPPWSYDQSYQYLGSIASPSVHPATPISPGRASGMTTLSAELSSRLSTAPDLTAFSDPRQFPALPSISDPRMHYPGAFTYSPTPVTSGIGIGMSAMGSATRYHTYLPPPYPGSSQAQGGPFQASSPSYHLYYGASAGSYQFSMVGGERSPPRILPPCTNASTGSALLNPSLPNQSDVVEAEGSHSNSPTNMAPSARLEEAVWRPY

Row | Sequence | RUNX1 binding intensity
41 | CCGGGCGCCACTTCCGGTCCCCGTGGTCACGTGACC | 904
42 | GCTTCTGAGGAAGTGCGTTTTGTGGGTAGGTGGAGT | 792
43 | CCACCGTCCCCGGAAATAACCGCGCCTGCCTCTCAA | 1330
44 | AGGGCATAAACAGGATGTGGTGTTGGATGAAACCTT | 750
45 | TGAGCACAGTATTTCCTGTGGTTTCTATTGCATTTC | 1090
46 | AGGCTTCCGGCCACGCCCCCTTCCCGCGGTTGCTAG | 748
47 | CCCTTGCCAGAGGAAGCCACTGCCACCGCAGAAGCA | 970
48 | CAGGCTCGCCACAGGGGAAGTGGTTAGGGCGGGTCC | 775
49 | TCCCCTCTCCCCATCCGCCCGAGACCACAGCCACTC | 1340
50 | GACTTTTACGGAAATAGCAGTCCAAAACCGCGTCTA | 868
51 | ACCTTGCCTAGAGGAAGTGGTTTTTCGAATCTGAGT | 739
52 | AGAATCGCATCAGGATGTGGTGAGGGAGCACATTTG | 713
53 | TGGCAGAGCACATCCTGTGCGGTTTTCAGTTTTGCT | 2600
54 | CCTGGTCCGGAAGCGCTGTCCCCGCCTCCCGCATAG | 822
55 | CCTTGCTACAGGATGTTTTGACCACGAGCCCAGGAG | 1090
56 | GCCAACAGGAAGCTGGAAGCCAACCGCACTGTGTGC | 899
57 | ATGCCTTCTTCCAGAGGATGTGGTCGCTACTAGTGG | 725
58 | TCAGGGGTGGGAGGAAGTGGTTAGGATCAGCCTGGG | 776
59 | AGCTAGGACAGGATGTGAAAACCACACTGACAAAGT | 919
60 | TCTCCCGGAACTGCTCCTTCACCATGATGACCGCTG | 966

Row | Sequence | RUNX1 binding intensity
61 | AACAGACAGGATGTGGCCTCTGCCAAAACCACCATC | 869
62 | GCCGGCGGCCGGAAGTCTATCCCGCAGAAGCGCAGC | 736
63 | CAGCTGACAGGAAGGAGAGAACCACAGACAGTGCGA | 801
64 | TGCAGTCGTGAAAAAGGAAGTGGTTAAAGTGGCTAC | 753
65 | ACTCCAGAGGAAGTGGCAAGACGAGCGCGGTAACGG | 728
66 | AAGTTGATTTCCGGGTAGTCTGTGGTTTCCTAATCA | 1210
67 | TCTCTATGGTTTCCGTTGGGTGTGTGGTTTTTTTGT | 1130
68 | TTGCCATTCCAGGAAATGAGCTTACCACATTGACTG | 798
69 | GAATGGCGGATGTGGCTGGGGAGAGAAAGCCGCAGA | 836
70 | TGCAAAAAAACAGGAAACACCCAGCCGCAAATTATA | 863
71 | AGCAGGAAGTATGTTGAAAGTCATAACCACAGCAAA | 776
72 | ATAGTCTCTTCCTGTGTTGCAAACCACAGGTCCACC | 1050
73 | CGCCGAACTTCCGGCAGTAAATTCCGTGGTTTCCCT | 911
74 | GGTGTGTTCTGGGGAGGAAGTGGGTTTTCAGGTTGT | 799
75 | CATTCAGTAAAAGGATGTGGTTTAGAACAGATGAAA | 958
76 | AGAGACAGCGGGCGGAAACCGCAGAAAAAGTTGAAA | 8270
77 | ACAATAACAGGAAGTGGTGGGGACTGCGGTGACCTG | 865
78 | GCCACACTTCCGGCGGGGCTGCGACCGCAGAGGGGC | 1140
79 | TCCGGAAGTGGCACTGATGGGCGCCTGCGGCGGGGG | 758
80 | GTTCCTTTGAAAGCAGGATGTGGTTTGCCCCAGCTT | 881
